The values below come from paper PMC9911399, “Two distinct binding modes provide the RNA-binding protein RbFox with extraordinary sequence specificity”.

First the molecules themselves.
T1: RBFOX1 RRM (Homo sapiens, UniProt Q9NWB1 109-208)
T1 sequence: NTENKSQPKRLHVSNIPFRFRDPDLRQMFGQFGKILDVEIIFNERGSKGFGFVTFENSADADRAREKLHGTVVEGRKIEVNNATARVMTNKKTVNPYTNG

B1: GAAUGAG (DNA:RNA)
RNA: GGGAGACCGGAAUUCAGAUUGUCCGAAUGAGUUAAAUCCCGUCGUAGCCACCA
DNA 1: CAATCTGAATTCCGGTCTCCC
DNA 2: TGGTGGCTACGACGGGATT
B2: GCGUCGU (DNA:RNA)
RNA: B1 RNA with A26C, A27G, G29C, A30G, G31U
DNA 1: CAATCTGAATTCCGGTCTCCC
DNA 2: TGGTGGCTACGACGGGATT
B3: AUGCCGG (DNA:RNA)
RNA: B1 RNA with G25A, A26U, A27G, U28C, G29C, A30G
DNA 1: CAATCTGAATTCCGGTCTCCC
DNA 2: TGGTGGCTACGACGGGATT
B4: AGCGCGG (DNA:RNA)
RNA: B1 RNA with G25A, A26G, A27C, U28G, G29C, A30G
DNA 1: CAATCTGAATTCCGGTCTCCC
DNA 2: TGGTGGCTACGACGGGATT
B5: AGAACUA (DNA:RNA)
RNA: B1 RNA with G25A, A26G, U28A, G29C, A30U, G31A
DNA 1: CAATCTGAATTCCGGTCTCCC
DNA 2: TGGTGGCTACGACGGGATT
B6: UGAUUGA (DNA:RNA)
RNA: B1 RNA with G25U, A26G, G29U, A30G, G31A
DNA 1: CAATCTGAATTCCGGTCTCCC
DNA 2: TGGTGGCTACGACGGGATT
B7: UGAUCGA (DNA:RNA)
RNA: B1 RNA with G25U, A26G, G29C, A30G, G31A
DNA 1: CAATCTGAATTCCGGTCTCCC
DNA 2: TGGTGGCTACGACGGGATT
B8: UGUUUGG (DNA:RNA)
RNA: B1 RNA with G25U, A26G, A27U, G29U, A30G
DNA 1: CAATCTGAATTCCGGTCTCCC
DNA 2: TGGTGGCTACGACGGGATT
B9: UGAUCCG (DNA:RNA)
RNA: B1 RNA with G25U, A26G, G29C, A30C
DNA 1: CAATCTGAATTCCGGTCTCCC
DNA 2: TGGTGGCTACGACGGGATT
B10: UGAUUAA (DNA:RNA)
RNA: B1 RNA with G25U, A26G, G29U, G31A
DNA 1: CAATCTGAATTCCGGTCTCCC
DNA 2: TGGTGGCTACGACGGGATT
B11: UGCCUGA (DNA:RNA)
RNA: GGGAGACCGGAAUUCAGAUUGUCCUGCCUGAUUAAAUCCCGUCGUAGCCACCA
DNA 1: CAATCTGAATTCCGGTCTCCC
DNA 2: TGGTGGCTACGACGGGATT
B12: CGAUCGA (DNA:RNA)
RNA: B11 RNA with U25C, C27A, C28U, U29C
DNA 1: CAATCTGAATTCCGGTCTCCC
DNA 2: TGGTGGCTACGACGGGATT
B13: UGCCUCG (DNA:RNA)
RNA: B11 RNA with G30C, A31G
DNA 1: CAATCTGAATTCCGGTCTCCC
DNA 2: TGGTGGCTACGACGGGATT
B14: UGCCUGC (DNA:RNA)
RNA: B11 RNA with A31C
DNA 1: CAATCTGAATTCCGGTCTCCC
DNA 2: TGGTGGCTACGACGGGATT
B15: UGGUUGU (DNA:RNA)
RNA: B11 RNA with C27G, C28U, A31U
DNA 1: CAATCTGAATTCCGGTCTCCC
DNA 2: TGGTGGCTACGACGGGATT
B16: UGCCCGC (DNA:RNA)
RNA: B11 RNA with U29C, A31C
DNA 1: CAATCTGAATTCCGGTCTCCC
DNA 2: TGGTGGCTACGACGGGATT
B17: UGGUUUG (DNA:RNA)
RNA: B11 RNA with C27G, C28U, G30U, A31G
DNA 1: CAATCTGAATTCCGGTCTCCC
DNA 2: TGGTGGCTACGACGGGATT
B18: UGUCCGA (DNA:RNA)
RNA: B11 RNA with C27U, U29C
DNA 1: CAATCTGAATTCCGGTCTCCC
DNA 2: TGGTGGCTACGACGGGATT
B19: CCAGGCU (DNA:RNA)
RNA: B1 RNA with G25C, A26C, U28G, A30C, G31U
DNA 1: CAATCTGAATTCCGGTCTCCC
DNA 2: TGGTGGCTACGACGGGATT
B20: UAGUUGG (DNA:RNA)
RNA: B1 RNA with G25U, A27G, G29U, A30G
DNA 1: CAATCTGAATTCCGGTCTCCC
DNA 2: TGGTGGCTACGACGGGATT
B21: CCAAUAG (DNA:RNA)
RNA: B1 RNA with G25C, A26C, U28A, G29U
DNA 1: CAATCTGAATTCCGGTCTCCC
DNA 2: TGGTGGCTACGACGGGATT
B22: UCAAGAG (DNA:RNA)
RNA: B1 RNA with G25U, A26C, U28A
DNA 1: CAATCTGAATTCCGGTCTCCC
DNA 2: TGGTGGCTACGACGGGATT
B23: GUUUUAG (DNA:RNA)
RNA: B1 RNA with A26U, A27U, G29U
DNA 1: CAATCTGAATTCCGGTCTCCC
DNA 2: TGGTGGCTACGACGGGATT
B24: GCGGAGC (DNA:RNA)
RNA: B1 RNA with A26C, A27G, U28G, G29A, A30G, G31C
DNA 1: CAATCTGAATTCCGGTCTCCC
DNA 2: TGGTGGCTACGACGGGATT
B25: CCUUACC (DNA:RNA)
RNA: B1 RNA with G25C, A26C, A27U, G29A, A30C, G31C
DNA 1: CAATCTGAATTCCGGTCTCCC
DNA 2: TGGTGGCTACGACGGGATT
B26: CCGUAGA (DNA:RNA)
RNA: B11 RNA with U25C, G26C, C27G, C28U, U29A
DNA 1: CAATCTGAATTCCGGTCTCCC
DNA 2: TGGTGGCTACGACGGGATT
B27: UGUAGCC (DNA:RNA)
RNA: B11 RNA with C27U, C28A, U29G, G30C, A31C
DNA 1: CAATCTGAATTCCGGTCTCCC
DNA 2: TGGTGGCTACGACGGGATT
B28: UUGCCUG (DNA:RNA)
RNA: B11 RNA with G26U, C27G, U29C, G30U, A31G
DNA 1: CAATCTGAATTCCGGTCTCCC
DNA 2: TGGTGGCTACGACGGGATT
B29: UGUUGCC (DNA:RNA)
RNA: B1 RNA with G25U, A26G, A27U, A30C, G31C
DNA 1: CAATCTGAATTCCGGTCTCCC
DNA 2: TGGTGGCTACGACGGGATT
B30: UGCUGGU (DNA:RNA)
RNA: B11 RNA with C28U, U29G, A31U
DNA 1: CAATCTGAATTCCGGTCTCCC
DNA 2: TGGTGGCTACGACGGGATT
B31: UGGUGCC (DNA:RNA)
RNA: B1 RNA with G25U, A26G, A27G, A30C, G31C
DNA 1: CAATCTGAATTCCGGTCTCCC
DNA 2: TGGTGGCTACGACGGGATT
B32: UGGUUCC (DNA:RNA)
RNA: B11 RNA with C27G, C28U, G30C, A31C
DNA 1: CAATCTGAATTCCGGTCTCCC
DNA 2: TGGTGGCTACGACGGGATT
B33: GUGCCUG (DNA:RNA)
RNA: B1 RNA with A26U, A27G, U28C, G29C, A30U
DNA 1: CAATCTGAATTCCGGTCTCCC
DNA 2: TGGTGGCTACGACGGGATT
B34: UGGUUCG (DNA:RNA)
RNA: B11 RNA with C27G, C28U, G30C, A31G
DNA 1: CAATCTGAATTCCGGTCTCCC
DNA 2: TGGTGGCTACGACGGGATT
B35: GUCCUGG (DNA:RNA)
RNA: B11 RNA with U25G, G26U, A31G
DNA 1: CAATCTGAATTCCGGTCTCCC
DNA 2: TGGTGGCTACGACGGGATT
B36: UGUGCCG (DNA:RNA)
RNA: B11 RNA with C27U, C28G, U29C, G30C, A31G
DNA 1: CAATCTGAATTCCGGTCTCCC
DNA 2: TGGTGGCTACGACGGGATT
B37: UGUCCCG (DNA:RNA)
RNA: B11 RNA with C27U, U29C, G30C, A31G
DNA 1: CAATCTGAATTCCGGTCTCCC
DNA 2: TGGTGGCTACGACGGGATT
B38: UGCCUGG (DNA:RNA)
RNA: B11 RNA with A31G
DNA 1: CAATCTGAATTCCGGTCTCCC
DNA 2: TGGTGGCTACGACGGGATT

Substitutions are numbered along the chain they refer to; changes in the protein carry UniProt numbers. In all, about 16,000 sequences were measured (“ka relative to ugcaugu”: median about 0.0091, highest 2% from about 0.032 on). The sample as a whole holds a higher share of the highest values than the screen did.

The assay addresses T1, RBFOX1 RRM. The assay is described as follows: EMSA; HiTS-Eq, 1 nM pool, 10 min; buffer printed only for the single-RNA assays: 10 mM Tris pH 7.5, 150 mM NaCl, 3.4 mM EDTA, 0.001% NP-40, 30 C. As to conditions: tags: His6 N-terminal (pET28a); label: 5' 32P. The gist of the method:
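Relative association constants, normalised to the cognate motif, were derived by comparing read counts of each RNA species with those of the control reaction. The RNA sequenced was the free fraction, separated by 8% native PAGE after a 10 min equilibration in 50 µL of 1 nM 5′-radiolabelled RNA (7 randomized nucleotides) with increasing concentrations of purified wild-type or mutant RbFox RRM.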
As to B1, the binding signal is 0.0255 KA relative to UGCAUGU. With B2 the figure was 0.0171 KA relative to UGCAUGU.

Turning to B3, the binding signal is 0.0153 KA relative to UGCAUGU. With B4 the figure was 0.0172 KA relative to UGCAUGU. With B5 the figure was 0.00165 KA relative to UGCAUGU; with B6, 0.028 KA relative to UGCAUGU. With B7 the figure was 0.0347 KA relative to UGCAUGU; with B8, 0.0271 KA relative to UGCAUGU; with B9, 0.0149 KA relative to UGCAUGU. For the molecule B10, the binding signal was 0.00933 KA relative to UGCAUGU. For B11, the binding signal was 0.0398 KA relative to UGCAUGU. With B12 the figure was 0.0185 KA relative to UGCAUGU; with B13, 0.0235 KA relative to UGCAUGU. With B14 the figure was 0.0698 KA relative to UGCAUGU. Regarding B15, the binding signal is 0.0314 KA relative to UGCAUGU. With B16 the figure was 0.0206 KA relative to UGCAUGU; with B17, 0.0372 KA relative to UGCAUGU; with B18, 0.0182 KA relative to UGCAUGU. On to B19, for which the binding signal was 0.00926 KA relative to UGCAUGU. With B20 the figure was 0.0164 KA relative to UGCAUGU. With B21 the figure was 0.00034 KA relative to UGCAUGU; with B22, 0.00877 KA relative to UGCAUGU; with B23, 0.0145 KA relative to UGCAUGU. As for B24, the binding signal is 0.0117 KA relative to UGCAUGU. In the case of B25, the binding signal is 0.00281 KA relative to UGCAUGU.

As for B26, the binding signal is 0.00944 KA relative to UGCAUGU. With B27 the figure was 0.0129 KA relative to UGCAUGU.

On to B28, for which the binding signal was 0.0452 KA relative to UGCAUGU. Turning to B29, the binding signal was 0.0243 KA relative to UGCAUGU. In the case of B30, the binding signal was 0.028 KA relative to UGCAUGU.

As to B31, the binding signal is 0.0219 KA relative to UGCAUGU.

Consider B32, for which the binding signal is 0.0214 KA relative to UGCAUGU.

For the molecule B33, the binding signal is 0.0397 KA relative to UGCAUGU. For B34, the binding signal is 0.0375 KA relative to UGCAUGU. With B35 the figure was 0.0183 KA relative to UGCAUGU. With B36 the figure was 0.0199 KA relative to UGCAUGU; with B37, 0.0122 KA relative to UGCAUGU.

As to B38, the binding signal was 0.0474 KA relative to UGCAUGU.
